Laboratory results: ChEMBL document CHEMBL4513216, “Probing the Open Global Health Chemical Diversity Library for Multistage-Active Starting Points for Next-Generation Antimalarials” (ACS Infect Dis, 2020)
Screen size: about 68,000 compounds; about 2,700 (4%) showed an effect of 50% or more. What follows is part of a selection rich in strong results, with near analogues and random picks from the rest.

Tested on: Plasmodium berghei
Assay: Screen against P. berghei liver stage (PbLuc), transformed with Luciferase, at 2uM
Format: functional, HepG2
Settings: tested at 2 uM

Structure (SMILES) | INHIBITION
O=C(C1CCN(c2cccnn2)C1)N1CCOCC1 (centres undefined) | 42.48%
O=C(O)c1cc(-c2cc[nH]n2)cc(S(=O)(=O)N2CCCCCC2)c1 | 23.17%
CCN1CCN(C)C(=O)C12CCN(Cc1cccc(C)c1)CC2 | 60.6%
O=C(CN1CCCCC1)Nc1cc(C(F)(F)F)ccc1-n1cccc1 | 18.54%
O=C(Nc1ncn(CC(=O)N2CCCCCC2)n1)C1CCCO1 (centres undefined) | 53.03%
CC(C)N(CCC#N)C(=O)c1cnc(-c2ccc3c(c2)OCO3)s1 | 37.87%
O=S(=O)(C1CC1)N1CCc2onc(COc3ccccn3)c2C1 | 16.03%
CNC(=O)CN(C)c1cncc(OCc2ccccc2)n1 | -22.24%
COCCN1CCC2(CC1)CN(C(=O)c1ccco1)CCO2 | 45.22%
CCN1CCCc2cc(CN3CCc4c(nc(C)[nH]c4=O)C3)ccc21 | -9.49%
COc1ccc(-c2nnc(SC(C)C(=O)NC(C)(C)C)[nH]2)c(OC)c1 (centres undefined) | -42.16%
Cc1cc(C(C)NC(=O)c2cnc3onc(C)c3c2)c(C)o1 (centres undefined) | 4.49%
Cc1ccccc1OC1CCN(CC(=O)Nc2cn(C)nc2C)CC1 | 54.75%
CC(=O)N1CCN(C(=O)CN2CCc3c(ncn3C3CC3)C2)CC1 | 37.52%
c1cnn(CC2CN(Cc3ccc(-n4ccnc4)cc3)CCO2)c1 (centres undefined) | 53.03%
Cn1cc(CN2CCCCC2c2ccc(-c3cccc(Cl)c3)nc2)cn1 (centres undefined) | 15.59%
CC(C)CCn1ccc(NC(=O)N2CCCC2CN2CCOCC2)n1 (centres undefined) | -39.07%
COc1ccccc1-c1cc(C(F)(F)F)c2c(C)nn(CC(=O)O)c2n1 | 31.51%
CC(O)CN1CCN(C(=O)c2cnn(-c3ccccc3F)c2)CC1 (centres undefined) | -7.05%
CCc1csc(CNc2nc3c(s2)c(C)nn3C)n1 | 28.14%
COCCC(=O)NC(C)(C(N)=O)c1cccc(Cl)c1 (centres undefined) | 7.37%
CC(C)CSCCN1CCCN(S(C)(=O)=O)CC1 | -14.71%

Structure (SMILES) | INHIBITION
COc1cc(C(=O)N(Cc2cnn(C)c2)C(C)C)ccc1OCC(N)=O | -61.5%
CCOCC(=O)NCCC(O)c1ccoc1 (centres undefined) | 1.3%
Cc1cc(F)ccc1C(=O)N1C[C@@H]2COC[C@]2(CN(C)C)C1 | 25.58%
CN(C)C(=O)NCC(=O)N1CCCC2(CCC(=O)N(CC3CC3)C2)C1 (centres undefined) | 40.61%
Cc1cc2nc(CO[C@H]3CN(C4CCN(C)CC4)C[C@H]3F)[nH]c2cc1C | 50.7%
Cc1cc(CN2CCC(c3ccnn3CCO)CC2)no1 | 20.28%
CCN1CC2(CNCCN(C(=O)Nc3ccccc3)C2)CC1=O (centres undefined) | 17.77%
Cc1ccc(C(=O)N2CC[C@@]3(O)CCCC[C@H]3C2)cc1 | 16.45%
COCCS(=O)(=O)c1ncc(CN(C)C)n1Cc1ccccc1 | 29.41%
O=S(=O)(CCc1ccccc1)Nc1cc(Cl)ccn1 | 0.51%
CCOc1ccc(CC(=O)Nc2cnccc2SCCCO)cc1 | -15.31%
COCCN1C(=O)[C@@H]2CC[C@H]1CN(c1ncccn1)C2 | 57.34%
O=C(O)c1cc(S(=O)(=O)Nc2cccc3c2OCCO3)c(Cl)cc1F | -47.76%
CC(C)(C)CC(=O)N1CC[C@H]2CC(=O)N(CCc3c[nH]cn3)CC[C@H]2C1 | 17.31%
CCc1ccc2c(c1)C(CCNC(=O)CSC(F)(F)F)C(=O)N2 (centres undefined) | 26.51%
CS(=O)(=O)NCc1n[nH]c2c1CCN(C(=O)c1ccsc1)C2 | 19.56%
CNC(=O)c1ccc(C(=O)N2CCCCC2Cn2cc(C)cn2)cn1 (centres undefined) | 61.96%
CCC(=O)N1CCCC(c2cc(Nc3ncccn3)nc(C)n2)C1 (centres undefined) | 11.08%
CC(=O)N1C(CN2CCCC2)C[C@@H]2CN(C(=O)c3ccoc3)CC[C@@H]21 (some centres undefined) | 4%
COc1cc(NC(=O)NCc2ccccn2)cc(OC)c1 | 52.08%
Cc1cnc(C)c(N2CCC(c3nnc(CN(C)C)n3C3CC3)CC2)n1 | -13.88%
CCC(C(=O)N(C)Cc1cc(COC)[nH]n1)n1cccn1 (centres undefined) | 19.12%

Structure (SMILES) | INHIBITION
COC(=O)Cn1c(=O)[nH]c2cn(-c3ccc(F)cc3)c(=O)n21 | -3.97%
Cc1ccc(C(=O)Oc2cc(=O)n3cccc(C)c3n2)cc1 | -38.95%
CCN1C[C@@H]2[C@@H](OC)CCN(S(=O)(=O)c3ccccc3F)[C@@H]2C1 | -22.38%
Cc1nc(C)c(C(=O)Nc2cccc(CN3CCC(CO)CC3)c2)o1 | -8.84%
c1ccc(-n2cc(CNCC3CCCN3c3cccnn3)cn2)cc1 (centres undefined) | -7.13%
O=C(COc1ccc2cccnc2c1)N1CCN[C@H]2CS(=O)(=O)C[C@H]21 | -7.4%
CC(C)c1nc(C2CCCN2Cc2ccon2)no1 (centres undefined) | 56.02%
COc1ccnc(N2CCC3(CC2)[C@H](O)C[C@@H]3OCCN(C)C)n1 | -2.96%
CC(C)c1nccn1C(C)C(=O)NC1CCN(S(C)(=O)=O)CC1 (centres undefined) | 8.13%
O=C(c1ccnnc1)N1C[C@@H]2COC[C@]2(COCC2CC2)C1 | -57.61%
COc1ccc(C(=O)NS(=O)(=O)c2cncc(Br)c2)cc1OC | -10.6%
CN1CCN(Cc2cn3c(n2)CN(CC2CC2)CC3)CC1 | 70.17%
CNC(=O)C(C)NC(=O)c1cc(COc2ccc(OC)cc2Cl)[nH]n1 (centres undefined) | 55.36%
Fc1ccc2[nH]c(C3CCCN3Cc3c[nH]cn3)nc2c1 (centres undefined) | 19.59%
COCc1nc(C(=O)N2CCCC2c2c(C)nn(C)c2C)cs1 (centres undefined) | 5.1%
Cc1ccc(F)cc1C(=O)OCC1CCCN1C(N)=O (centres undefined) | 5.48%
Cc1ccccc1-n1cnc(Cl)c1CO | -40.04%
CC(=O)N1CCN(Cc2ccc(F)cc2)CC2(CC(=O)N(C)C2)C1 (centres undefined) | 44.68%
Cc1csc(CCNc2ccc(C#N)cn2)n1 | 20.29%
CN(C)Cc1cnc2n1CCN(C(=O)Cc1ccc(F)cc1)CC2 | 8.41%
